Test results reported in PubChem BioAssay.
Several values for one entry are separate records, joined by “and”; a condition that tells them apart may be missing. Identical values can stand only once. Unmarked numbers belong to inactive results. Activity calls are given as the source filed them.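 Rule for the calls: active = thallium flux through the channel raised or lowered by more than 3 SD from vehicle-only wells, actives on both sides; inactive = the rest.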

Assays:
Experiment in all cases: BK channel mutant inhibitors and activators – cell-based, U2OS BacMam, thallium flux, beta subunits, selectivity assay, profiling panel (AID 1259406);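 note: initial slope of Thallos dye fluorescence rise after thallium is added; log ratio against the mean of 0.3% DMSO vehicle wells on the same plate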
F380Y/beta2Delta = conditions: U2OS BacMam BK variants, at 30 µM
F380Y/beta4 = conditions: U2OS BacMam BK variants, at 30 µM
[1] = target: Calcium-activated potassium channel subunit alpha-1 (Homo sapiens) + Leucine-rich repeat-containing protein 26 (Homo sapiens) (UniProt Q12791+Q2I0M4); conditions: U2OS BacMam BK variants, F380Y/Slo1WT/gamma1, at 30 µM
R275C = conditions: U2OS BacMam BK variants, at 30 µM
R275C/beta1 = conditions: U2OS BacMam BK variants, at 30 µM
R275C/beta2Delta = conditions: U2OS BacMam BK variants, at 30 µM
R275C/beta4 = conditions: U2OS BacMam BK variants, at 30 µM
R275C/Slo1WT/beta2 = conditions: U2OS BacMam BK variants, at 30 µM

Chain of Calcium-activated potassium channel subunit alpha-1 (Homo sapiens) + Leucine-rich repeat-containing protein 26 (Homo sapiens) (Q2I0M4 whole entry, looked up, one chain of several): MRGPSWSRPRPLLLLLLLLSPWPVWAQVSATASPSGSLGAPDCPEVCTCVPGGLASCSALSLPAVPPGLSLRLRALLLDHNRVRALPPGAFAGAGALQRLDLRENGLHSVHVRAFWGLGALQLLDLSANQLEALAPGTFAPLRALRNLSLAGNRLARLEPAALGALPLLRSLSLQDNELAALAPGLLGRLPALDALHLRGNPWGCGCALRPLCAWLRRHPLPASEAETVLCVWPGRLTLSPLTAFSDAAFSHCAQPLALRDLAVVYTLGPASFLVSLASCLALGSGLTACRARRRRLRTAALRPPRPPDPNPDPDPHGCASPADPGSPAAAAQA

Compound | log fold change Tl+ flux (F380Y/beta2Delta) | log fold change Tl+ flux (F380Y/beta4) | log fold change Tl+ flux [1] | log fold change Tl+ flux (R275C) | log fold change Tl+ flux (R275C/beta1) | log fold change Tl+ flux (R275C/beta2Delta) | log fold change Tl+ flux (R275C/beta4) | log fold change Tl+ flux (R275C/Slo1WT/beta2)
CC(C)NCC(O)COc1ccc(COCCOC(C)C)cc1 (configuration not stated) | 0.00366 | 0.0255 | 0.0397 | -0.0696 | -0.003 | -0.0507 | 0.0137 | 0.0109
CN(CCCN1c2ccccc2CCc2ccccc21)CC(=O)c1ccc(Cl)cc1 | -0.0465 | 0.0103 | 0.00396 | -0.00393 | 0.055 | 0.0142 | 0.0763 | -0.0536
O=C1N(c2ccccc2)c2ccccc2C1(Cc1ccncc1)Cc1ccncc1 | -0.0915 | -0.0921 | -0.0557 | -0.00568 | 0.0135 | 0.00649 | -0.0197 | -0.0252
O=C(NCCO[N+](=O)[O-])c1cccnc1 | -0.00246 | 0.013 | 0.000443 | -0.059 | -0.0194 | 0.000208 | 0.0335 | -0.00283
Cc1cccc(C)c1NC(=O)C(C)N (configuration not stated) | 0.0308 | 0.00908 | -0.00222 | 0.0212 | -0.0204 | -0.0462 | -0.0241 | 0.0922 (active)
CCN1CCN(c2cc3c(cc2F)c(=O)c(C(=O)O)cn3C2CC2)CC1 | -0.0171 | 0.015 | 0.00572 | -0.0438 | 0.0122 | 0.0322 | 0.0288 | 0.165 (active)
Cc1cnc(NC(=O)C2=C(O)c3ccccc3S(=O)(=O)N2C)s1 | 0.0267 | 0.0475 | 0.0367 | -0.0331 | 0.00607 | 0.00306 | 0.00145 | 0.0334
CC(Cc1ccccc1)(NC(=O)CN)c1ccccc1 (configuration not stated) | 0.0679 | 0.0357 | -0.0139 | 0.0158 | 0.0479 | 0.036 | 0.0184 | -0.037
CCc1nn(CCCN2CCN(c3cccc(Cl)c3)CC2)c(=O)n1CCOc1ccccc1 | -0.507 (active) | -0.446 (active) | 0.00963 | -0.055 | 0.378 (active) | 0.156 (active) | 0.207 (active) | -0.00757
CCOC(=O)[C@H](CCc1ccccc1)N[C@@H](C)C(=O)N1[C@H](C(=O)O)C[C@@H]2CCC[C@@H]21 | 0.0153 and 0.0206 | 0.00789 and 0.00803 | -0.0126 and 0.00594 | 0.0107 and 0.01 | -0.0118 and -0.0507 | -0.0152 and 0.00655 | 0.00822 and 0.0154 | -0.0515 and 0.000239
COc1ccc(CN2CCN(C(c3ccc(F)cc3)c3ccc(F)cc3)CC2)c(OC)c1OC | -0.015 | 0.0162 | -0.00669 | -0.0264 | -0.0636 | -0.0699 | 0.0197 | -0.00919
CC[N+](C)(CC)CCOC(=O)C(O)(c1ccccc1)C1CCCCC1 (configuration not stated) | -0.0141 | -0.0257 | 0.0349 | -0.0159 | -0.00643 | 0.0312 | 0.0157 | 0.0812 (active)
O=C(NCCN1CCOCC1)c1ccc(Cl)cc1 | -0.0313 | -0.0725 | -0.000886 | -0.0119 | -0.015 | -0.0276 | -0.0049 | -0.0216
Brc1c(NC2=NCCN2)ccc2nccnc12 | -0.06 | -0.0578 | -0.0163 | -0.0123 | 0.0524 | -0.0061 | 0.0292 | 0.0556
CC(N)C12CC3CC(CC(C3)C1)C2 (configuration not stated) | 0.0577 | 0.0485 | 0.0164 | 0.0361 | -0.0211 | 0.0568 | 0.04 | 0.0291
CCc1c(C)[nH]c2c1C(=O)C(CN1CCOCC1)CC2 (configuration not stated) | 0.0445 | -0.00138 | -0.0511 | 0.0162 | -0.0312 | 0.0494 | -0.0175 | 0.00393
CN1CCN(c2c(F)cc3c(=O)c(C(=O)O)cn4c3c2SCC4)CC1 | 0.0235 | -0.00383 | 0.0303 | -0.068 | 0.019 | 0.0239 | 0.00729 | -0.0231
Cc1ccnc2c1NC(=O)c1cccnc1N2C1CC1 | 0.0168 | 0.0216 | -0.00356 | -0.0605 | -0.00377 | 0.0164 | -0.0208 | -0.00118
C[C@@H]1C[C@H]2[C@@H]3CCC4=CC(=O)C=C[C@]4(C)[C@@]3(F)[C@@H](O)C[C@]2(C)[C@H]1C(=O)CO | 0.0651 | 0.0601 | 0.0369 | -0.061 | 0.178 (active) | 0.0622 | 0.0336 | 0.0113
NC(=O)OCC(COC(N)=O)c1ccccc1 | 0.0149 | 0.0205 | 0.0713 | -0.054 | 0.0281 | 0.019 | -0.0181 | 0.0103
CC1(C)O[C@@H]2C[C@H]3[C@@H]4C[C@H](F)C5=CC(=O)C=C[C@]5(C)[C@@]4(F)[C@@H](O)C[C@]3(C)[C@]2(C(=O)CO)O1 | 0.13 (active) | 0.186 (active) | 0.0484 | 0.0785 | 0.14 (active) | 0.157 (active) | 0.0574 | 0.0265
CCN1CCC[C@H]1CNC(=O)c1cc(S(N)(=O)=O)ccc1OC | -0.0214 | -0.00754 | 0.0207 | -0.000435 | -0.0215 | -0.02 | 0.0473 | -0.0273
COC(=O)C1=C(C)NC(C)=C(C(=O)OC(C)C)C1c1cccc2nonc12 (configuration not stated) | -0.0966 | -0.107 (active) | 0.00177 | -0.0742 | -0.015 | -0.0967 | -0.00531 | -0.0356
CCCN1CCCC[C@H]1C(=O)Nc1c(C)cccc1C | 0.0505 | 0.0334 | -0.0126 | 0.0086 | 0.0221 | 0.0105 | 0.0113 | 0.0315
Cn1c(NCCN(CCO)CCCc2ccc([N+](=O)[O-])cc2)cc(=O)n(C)c1=O | -0.007 | -0.0379 | 0.0127 | -0.128 (active) | -0.0368 | 0.012 | -0.00107 | 0.0338
Cc1[nH]c(=O)c(C#N)cc1-c1ccncc1 | -0.015 | -0.0201 | 0.0127 | -0.0168 | -0.000763 | 0.0393 | 0.0209 | 0.0443
COc1cc2c(cc1OC)C(=O)C(CC1CCN(Cc3ccccc3)CC1)C2 (configuration not stated) | 0.0718 | 0.0262 | -0.0241 | -0.0742 | 0.0129 | -0.0194 | 0.00155 | 0.0243
COc1ccc2nc(S(=O)Cc3ncc(C)c(OC)c3C)[nH]c2c1 (configuration not stated) | 0.0168 | 0.00709 | 0.0324 | 0.00389 | 0.0492 | 0.00389 | 0.0199 | 0.0436
Cc1cccc(C)c1OCC(C)N (configuration not stated) | 0.00522 | 0.033 | 0.0106 | 0.0441 | 0.0258 | 0.00537 | 0.0107 | 0.0729
